Unmarked numbers belong to inactive results.
Tests used:
Assay in all cases: log2 ratio of Biotin-Ahx-Ub-VS probe labelling (fragment/DMSO); higher = less target engagement (more negative = stronger competition), active = hit call of the paper (q ≤ 0.05, log2 ratio ≤ -1)
Settings in all cases: compound concentration: 200 uM; treatment time: 3 h
[1] = biological target: T1, ALG13 (UniProt Q9NP73)
T1 sequence (whole entry): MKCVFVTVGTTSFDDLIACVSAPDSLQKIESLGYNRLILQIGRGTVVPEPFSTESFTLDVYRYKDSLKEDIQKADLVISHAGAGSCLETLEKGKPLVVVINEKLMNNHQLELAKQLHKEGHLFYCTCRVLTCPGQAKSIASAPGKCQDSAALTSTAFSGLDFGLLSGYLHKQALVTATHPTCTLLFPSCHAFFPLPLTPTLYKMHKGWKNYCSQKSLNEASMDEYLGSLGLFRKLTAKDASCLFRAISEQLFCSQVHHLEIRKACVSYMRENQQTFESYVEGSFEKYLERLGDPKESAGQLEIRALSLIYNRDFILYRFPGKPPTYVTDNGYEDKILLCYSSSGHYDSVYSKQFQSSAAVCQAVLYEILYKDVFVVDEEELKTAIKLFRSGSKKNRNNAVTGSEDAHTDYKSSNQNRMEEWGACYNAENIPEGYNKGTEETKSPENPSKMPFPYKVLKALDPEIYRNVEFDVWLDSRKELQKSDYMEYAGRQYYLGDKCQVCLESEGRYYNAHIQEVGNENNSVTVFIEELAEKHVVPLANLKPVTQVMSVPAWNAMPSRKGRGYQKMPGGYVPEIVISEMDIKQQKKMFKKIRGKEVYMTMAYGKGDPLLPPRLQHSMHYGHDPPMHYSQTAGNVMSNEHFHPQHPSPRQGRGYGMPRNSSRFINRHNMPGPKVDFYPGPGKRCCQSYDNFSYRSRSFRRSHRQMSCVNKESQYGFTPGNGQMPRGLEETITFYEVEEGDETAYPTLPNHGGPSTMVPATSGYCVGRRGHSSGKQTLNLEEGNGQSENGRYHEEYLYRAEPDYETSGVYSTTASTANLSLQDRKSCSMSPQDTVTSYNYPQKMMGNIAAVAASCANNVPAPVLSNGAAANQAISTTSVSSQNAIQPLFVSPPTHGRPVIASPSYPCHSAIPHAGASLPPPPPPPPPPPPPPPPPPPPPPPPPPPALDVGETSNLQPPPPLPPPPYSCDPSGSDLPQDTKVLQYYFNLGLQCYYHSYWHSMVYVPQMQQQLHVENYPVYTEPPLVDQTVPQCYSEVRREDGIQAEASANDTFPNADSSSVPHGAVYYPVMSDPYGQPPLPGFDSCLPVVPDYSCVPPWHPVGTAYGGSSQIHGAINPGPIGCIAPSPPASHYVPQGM
Procedure, shortened: (§1)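 Average log2 ratios of fragment over vehicle were obtained by unpaired t-test from global-median-normalised Spectronaut label-free quantities. Proteins with ≥2 unique peptides were included. HEK293T lysate (495 µg per sample) was treated in triplicate with fragment at 200 µM or vehicle for 3 h, then with Biotin-Ahx-Ub-VS at 0.5 µM final for 1 h, and labelled DUBs were NeutrAvidin-enriched and run by diaPASEF LC-MS/MS.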

[2] = biological target: ATXN3 (UniProt P54252)
Sequence of ATXN3 (P54252 whole entry): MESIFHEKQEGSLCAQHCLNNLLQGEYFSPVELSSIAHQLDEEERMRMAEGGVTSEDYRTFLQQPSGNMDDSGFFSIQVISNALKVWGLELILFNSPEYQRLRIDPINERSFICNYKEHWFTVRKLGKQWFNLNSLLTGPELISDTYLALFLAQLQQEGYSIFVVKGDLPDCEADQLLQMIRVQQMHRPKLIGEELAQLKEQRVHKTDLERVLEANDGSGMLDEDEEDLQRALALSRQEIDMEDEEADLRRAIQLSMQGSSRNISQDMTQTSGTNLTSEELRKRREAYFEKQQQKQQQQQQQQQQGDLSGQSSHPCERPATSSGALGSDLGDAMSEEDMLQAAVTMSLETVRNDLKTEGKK
Procedure, shortened: as §1

[3] = biological target: T2, BAP1 (UniProt Q92560)
T2 sequence (whole entry): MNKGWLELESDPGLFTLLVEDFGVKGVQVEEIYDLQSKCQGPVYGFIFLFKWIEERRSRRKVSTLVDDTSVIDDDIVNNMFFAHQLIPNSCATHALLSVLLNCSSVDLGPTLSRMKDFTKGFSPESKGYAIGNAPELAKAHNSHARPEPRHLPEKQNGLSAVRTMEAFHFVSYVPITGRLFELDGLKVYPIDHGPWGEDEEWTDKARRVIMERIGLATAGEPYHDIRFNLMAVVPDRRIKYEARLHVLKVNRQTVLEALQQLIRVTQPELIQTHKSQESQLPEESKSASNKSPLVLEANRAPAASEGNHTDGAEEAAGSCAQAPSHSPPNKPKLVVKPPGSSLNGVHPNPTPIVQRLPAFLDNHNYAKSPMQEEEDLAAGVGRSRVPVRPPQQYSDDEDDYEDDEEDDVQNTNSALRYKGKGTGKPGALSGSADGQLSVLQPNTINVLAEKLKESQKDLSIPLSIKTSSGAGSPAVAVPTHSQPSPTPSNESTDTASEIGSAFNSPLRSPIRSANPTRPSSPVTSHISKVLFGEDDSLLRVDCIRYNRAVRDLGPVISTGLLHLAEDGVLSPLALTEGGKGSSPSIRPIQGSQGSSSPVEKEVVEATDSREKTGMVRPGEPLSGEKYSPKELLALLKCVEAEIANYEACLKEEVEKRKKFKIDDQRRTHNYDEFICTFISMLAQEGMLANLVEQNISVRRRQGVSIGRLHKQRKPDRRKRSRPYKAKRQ
Procedure, shortened: as §1

[4] = biological target: EIF3F (UniProt O00303)
Sequence of EIF3F (O00303 whole entry): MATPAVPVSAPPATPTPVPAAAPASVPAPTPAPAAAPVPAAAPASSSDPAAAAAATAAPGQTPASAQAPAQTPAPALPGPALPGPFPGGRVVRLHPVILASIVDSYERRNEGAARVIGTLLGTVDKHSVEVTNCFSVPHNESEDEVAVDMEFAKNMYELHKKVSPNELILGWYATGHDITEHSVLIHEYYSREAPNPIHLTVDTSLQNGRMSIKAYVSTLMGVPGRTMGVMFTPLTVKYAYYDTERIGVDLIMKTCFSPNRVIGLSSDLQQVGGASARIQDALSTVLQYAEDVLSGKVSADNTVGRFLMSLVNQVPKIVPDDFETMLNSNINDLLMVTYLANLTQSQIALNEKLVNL
Procedure, shortened: as §1

[5] = biological target: EIF3H (UniProt O15372)
Sequence of EIF3H (O15372 whole entry): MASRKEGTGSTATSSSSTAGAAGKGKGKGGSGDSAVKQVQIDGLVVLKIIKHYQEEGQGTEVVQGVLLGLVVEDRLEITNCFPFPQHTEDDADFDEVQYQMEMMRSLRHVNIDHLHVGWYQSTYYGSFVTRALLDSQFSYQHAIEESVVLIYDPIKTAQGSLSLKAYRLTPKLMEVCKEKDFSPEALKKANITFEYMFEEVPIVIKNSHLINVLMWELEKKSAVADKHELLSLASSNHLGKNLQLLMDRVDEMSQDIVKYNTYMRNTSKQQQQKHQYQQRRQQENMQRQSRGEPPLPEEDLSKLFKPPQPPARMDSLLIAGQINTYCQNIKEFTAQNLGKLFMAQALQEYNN
Procedure, shortened: as §1

[6] = biological target: T3, FAM105A (UniProt Q9NUU6)
T3 sequence (whole entry): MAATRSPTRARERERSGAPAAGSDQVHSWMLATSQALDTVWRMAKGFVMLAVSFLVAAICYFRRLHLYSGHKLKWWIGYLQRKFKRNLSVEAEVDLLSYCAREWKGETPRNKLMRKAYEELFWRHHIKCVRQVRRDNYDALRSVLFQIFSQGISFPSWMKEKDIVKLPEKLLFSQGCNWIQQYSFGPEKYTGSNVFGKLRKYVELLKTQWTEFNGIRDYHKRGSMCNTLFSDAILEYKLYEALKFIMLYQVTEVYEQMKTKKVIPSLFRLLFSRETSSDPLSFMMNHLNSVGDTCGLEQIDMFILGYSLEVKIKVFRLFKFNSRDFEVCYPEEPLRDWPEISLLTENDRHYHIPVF
Procedure, shortened: as §1

[7] = biological target: OTUB1 (UniProt Q96FW1)
Sequence of OTUB1 (Q96FW1 whole entry): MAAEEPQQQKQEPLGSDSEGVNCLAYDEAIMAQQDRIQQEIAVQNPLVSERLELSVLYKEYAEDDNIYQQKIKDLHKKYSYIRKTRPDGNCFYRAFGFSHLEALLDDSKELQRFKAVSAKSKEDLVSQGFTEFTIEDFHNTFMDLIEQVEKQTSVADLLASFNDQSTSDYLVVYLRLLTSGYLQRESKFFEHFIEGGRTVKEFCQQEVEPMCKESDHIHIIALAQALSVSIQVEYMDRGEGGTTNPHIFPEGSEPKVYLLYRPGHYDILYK
Procedure, shortened: as §1

[8] = biological target: T4, OTUD4 (UniProt Q01804)
T4 sequence (whole entry): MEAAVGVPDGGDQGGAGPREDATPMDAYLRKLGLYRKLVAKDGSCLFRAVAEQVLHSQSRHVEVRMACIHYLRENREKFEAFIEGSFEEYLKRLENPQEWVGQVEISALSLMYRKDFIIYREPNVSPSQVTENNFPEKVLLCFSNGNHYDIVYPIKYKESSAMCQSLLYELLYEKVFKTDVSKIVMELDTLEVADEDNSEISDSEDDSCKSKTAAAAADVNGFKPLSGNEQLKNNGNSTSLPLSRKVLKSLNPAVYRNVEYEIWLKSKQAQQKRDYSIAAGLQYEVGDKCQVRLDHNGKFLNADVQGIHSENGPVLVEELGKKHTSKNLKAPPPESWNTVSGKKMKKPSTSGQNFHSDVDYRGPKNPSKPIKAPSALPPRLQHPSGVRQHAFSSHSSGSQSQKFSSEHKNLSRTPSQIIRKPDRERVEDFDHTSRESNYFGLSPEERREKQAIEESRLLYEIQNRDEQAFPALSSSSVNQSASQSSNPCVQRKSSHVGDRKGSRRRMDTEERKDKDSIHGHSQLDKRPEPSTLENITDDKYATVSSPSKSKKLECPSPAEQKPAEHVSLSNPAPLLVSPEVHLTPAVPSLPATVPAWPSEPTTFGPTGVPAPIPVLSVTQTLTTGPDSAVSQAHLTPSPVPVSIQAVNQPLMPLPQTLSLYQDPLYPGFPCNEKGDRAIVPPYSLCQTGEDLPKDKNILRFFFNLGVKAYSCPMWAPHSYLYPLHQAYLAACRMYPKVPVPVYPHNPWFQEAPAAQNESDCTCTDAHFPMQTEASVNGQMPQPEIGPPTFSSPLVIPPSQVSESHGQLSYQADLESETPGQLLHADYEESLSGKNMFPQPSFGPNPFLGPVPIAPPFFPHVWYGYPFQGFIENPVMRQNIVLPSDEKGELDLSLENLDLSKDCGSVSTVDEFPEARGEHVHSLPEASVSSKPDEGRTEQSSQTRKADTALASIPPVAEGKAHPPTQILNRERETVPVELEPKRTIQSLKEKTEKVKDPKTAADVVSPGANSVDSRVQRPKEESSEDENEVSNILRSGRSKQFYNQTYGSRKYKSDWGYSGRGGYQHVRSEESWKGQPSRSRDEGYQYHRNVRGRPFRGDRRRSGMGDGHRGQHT
Procedure, shortened: as §1

[9] = biological target: T5, OTUD5 (UniProt Q96G74)
T5 sequence (whole entry): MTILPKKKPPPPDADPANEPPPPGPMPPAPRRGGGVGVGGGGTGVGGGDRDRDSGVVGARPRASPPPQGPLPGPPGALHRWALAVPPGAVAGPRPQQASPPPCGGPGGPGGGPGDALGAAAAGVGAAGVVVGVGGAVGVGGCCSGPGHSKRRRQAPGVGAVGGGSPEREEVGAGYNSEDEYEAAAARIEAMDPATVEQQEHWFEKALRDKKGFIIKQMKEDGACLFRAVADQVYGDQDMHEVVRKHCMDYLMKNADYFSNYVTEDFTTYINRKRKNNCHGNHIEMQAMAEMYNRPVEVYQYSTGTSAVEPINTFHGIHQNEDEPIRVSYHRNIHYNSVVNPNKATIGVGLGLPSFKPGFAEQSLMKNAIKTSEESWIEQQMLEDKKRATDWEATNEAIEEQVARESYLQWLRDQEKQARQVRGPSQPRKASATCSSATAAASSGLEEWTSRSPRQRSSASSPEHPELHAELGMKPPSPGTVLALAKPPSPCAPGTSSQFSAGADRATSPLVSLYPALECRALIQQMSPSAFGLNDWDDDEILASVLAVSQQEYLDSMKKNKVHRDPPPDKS
Procedure, shortened: as §1

Structure (SMILES)	log2 ratio of Biotin-Ahx-Ub-VS probe labelling [1]	log2 ratio of Biotin-Ahx-Ub-VS probe labelling [2]	log2 ratio of Biotin-Ahx-Ub-VS probe labelling [3]	log2 ratio of Biotin-Ahx-Ub-VS probe labelling [4]	log2 ratio of Biotin-Ahx-Ub-VS probe labelling [5]	log2 ratio of Biotin-Ahx-Ub-VS probe labelling [6]	log2 ratio of Biotin-Ahx-Ub-VS probe labelling [7]	log2 ratio of Biotin-Ahx-Ub-VS probe labelling [8]	log2 ratio of Biotin-Ahx-Ub-VS probe labelling [9]
O=C(CCl)Nc1cccc2ncccc12	-0.13	0.14	-3.71 (active)	0.254	-0.273	-0.205	0.156	-0.176	-0.516
Cc1ccccc1CN(C)C(=O)CCl	-0.539	-1.13 (active)	-2.27 (active)	-0.115	0.207	-0.463	-0.437	-0.914	-1.15 (active)
O=C(CCl)NCCc1ccc2c(c1)OCCO2	-0.0432	-0.16	-1.7 (active)	-0.184	0.186	0.307	-0.173	-0.539	-0.693
COc1ccccc1C(C)NC(=O)CCl (stereo not drawn)	-0.0378	-0.0967	-2.35 (active)	-0.185	-0.0831	-0.0799	-0.298	-0.393	-0.514
O=C(CCl)N1CCOC2(CCC2)CC1	-0.588	-0.29	-0.305	-0.12	0.0846	-0.0165	-0.14	-0.374	-0.595
O=C(CCl)N1CCC(C(=O)N2CCCCCC2)CC1	0.205	-0.407	-0.398	-0.0762	0.0816	-0.0217	0.0563	-0.035	-0.328
Cc1cc(CC(C)NC(=O)CCl)n[nH]1 (stereo not drawn)	0.0722	-0.115	-0.509	-0.138	-0.131	0.19	0.11	-0.115	-0.0107

Source: the supplement of paper PMC11732987, “Enantioselective OTUD7B fragment discovery through chemoproteomics screening and high-throughput optimisation” (Communications Chemistry, 2025)
